Assay results as given in the antibiotic and cytotoxicity screens of Wong et al. (2023).
Out of some 39,000 compounds screened, about 1,500 (3.8%) were called active. For the sample, actives were picked, then their nearest neighbours and some compounds at random.

What follows are compounds tested on HSkMC (human skeletal muscle cells) (assay: cytotoxicity call (relative viability < 0.9)). Conditions: 10 µM.

SMILES	cytotoxicity call
COc1cccc(C#Cc2ccc3c(c2)O[C@@H](CN(C)S(=O)(=O)c2ccccc2F)[C@H](C)CN([C@@H](C)CO)S3(=O)=O)c1	inactive
CCS(=O)(=O)Nc1ccc2c(c1)C(=O)N(C)[C@@H]1CC[C@@H](CC(=O)N[C@H]3CCN(Cc4ccccc4)C3)O[C@H]1CO2	inactive
Cc1ccc(S(=O)(=O)Nc2ccc3c(c2)C(=O)N([C@@H](C)CO)C[C@H](C)[C@@H](CN(C)C(=O)Nc2cccc4ccccc24)OCCCC[C@@H](C)O3)cc1	inactive
CCCNC(=O)Cc1nnc[nH]1	inactive
COc1ccc(S(=O)(=O)Nc2ccc3c(c2)C(=O)N([C@@H](C)CO)C[C@@H](C)[C@@H](CN(C)Cc2ccc(Cl)c(Cl)c2)O3)cc1	active
C[C@@H]1CN([C@H](C)CO)C(=O)c2cc(NC(=O)Nc3ccc4c(c3)OCO4)ccc2O[C@@H]1CN(C)Cc1ccc(Oc2ccccc2)cc1	active
COc1ccc(NC(=O)N(C)C[C@@H]2OCCCC[C@@H](C)Oc3ccc(NC(=O)Cc4ccccc4)cc3C(=O)N([C@H](C)CO)C[C@H]2C)cc1	inactive
COc1cccc(NC(=O)C[C@H]2CC[C@H]3[C@H](COc4ccc(NC(=O)C5CCOCC5)cc4C(=O)N3C)O2)c1	inactive
Cc1noc(C)c1S(=O)(=O)N(C)C[C@@H]1Oc2ccc(NC(=O)C3CC3)cc2CC(=O)N([C@H](C)CO)C[C@@H]1C	inactive
Cc1ccc(C(=O)N(CCCN)[C@@H](c2nc3cc(Cl)ccc3c(=O)n2Cc2ccccc2)C(C)C)cc1	active
O=C(C[C@H]1CC[C@H]2[C@@H](COC[C@@H](O)CN2C(=O)c2cccnc2)O1)NCc1ccc(-c2ccccc2)cc1	inactive
C[C@@H]1CN([C@H](C)CO)C(=O)c2cc(NC(=O)NC3CCCCC3)ccc2O[C@@H](C)CCCCO[C@@H]1CN(C)Cc1ccc2c(c1)OCO2	inactive
COc1ccc(CN(C)C[C@@H]2OCCCC[C@@H](C)Oc3ccc(NC(=O)Nc4ccc(C(F)(F)F)cc4)cc3C(=O)N([C@@H](C)CO)C[C@@H]2C)cc1	active
O=C(O)/C=C/C(=O)O	inactive
C[C@H]1CN([C@@H](C)CO)C(=O)Cc2cc(NC(=O)c3ccncc3)ccc2O[C@H]1CN(C)C(=O)NC1CCCCC1	inactive
C[C@@H]1CN([C@H](C)CO)C(=O)Cc2cc(NC(=O)Nc3ccccc3)ccc2O[C@H]1CN(C)Cc1ccc(C(F)(F)F)cc1	active
C[C@@H]1CN([C@H](C)CO)C(=O)c2cc(NS(=O)(=O)c3cccs3)ccc2O[C@@H]1CN(C)S(=O)(=O)c1ccc(F)cc1	inactive
C[C@H]1CN([C@@H](C)CO)C(=O)c2cccc(NS(=O)(=O)c3ccc(F)cc3)c2O[C@H]1CN(C)C(=O)Nc1cccc2ccccc12	inactive
C[C@H](CO)N1C[C@H](C)[C@H](CN(C)S(C)(=O)=O)Oc2ccc(NC(=O)Nc3ccc(F)cc3)cc2CC1=O	inactive
CN(C)[C@@H](CN)c1cccn1C	inactive
Cc1ccc(S(=O)(=O)C[C@H](C)N2CCOCC2)c(S(=O)(=O)C[C@@H](C)N2CCOCC2)c1	inactive
C[C@H](CO)N1C[C@H](C)[C@@H](CN(C)Cc2ccc(C(=O)O)cc2)Oc2c(NC(=O)c3ccc(-c4nccs4)cc3)cccc2C1=O	inactive

SMILES	cytotoxicity call
C[C@@H]1CN([C@@H](C)CO)C(=O)c2cc(NC(=O)Nc3ccc(F)cc3)ccc2O[C@@H](C)CCCCO[C@@H]1CN(C)S(=O)(=O)c1ccccc1	inactive
C[C@H](CO)N1C[C@H](C)[C@H](CN(C)C(=O)Nc2ccc(C(F)(F)F)cc2)OCCCC[C@H](C)Oc2ccc(NC(=O)NC3CCCCC3)cc2C1=O	inactive
C[C@@H]1CN([C@@H](C)CO)C(=O)c2cc(NC(=O)Nc3ccccc3)ccc2O[C@@H]1CN(C)C(=O)Nc1cccc2ccccc12	active
C[C@@H]1CN([C@@H](C)CO)S(=O)(=O)c2ccc(C#CC3(O)CCCC3)cc2O[C@@H]1CN(C)C(=O)Cc1cccnc1	inactive
COc1ccc(S(=O)(=O)N(C)C[C@@H]2Oc3ccc(NC(=O)NC(C)C)cc3CC(=O)N([C@H](C)CO)C[C@@H]2C)cc1	inactive
COCC(=O)Nc1ccc2c(c1)CC(=O)N2	inactive
C[C@H](CO)N1C[C@H](C)[C@@H](CN(C)C(=O)CCCN(C)C)OCc2cn(nn2)CCCC1=O	inactive
C=CC1=C(C)c2cc3[nH]c(cc4nc(cc5[nH]c(cc1n2)c(C)c5CCC(=O)O)C(CCC(=O)O)=C4C)c(C)c3C=C	inactive
COc1ccc(S(=O)(=O)Nc2ccc3c(c2)C(=O)N([C@@H](C)CO)C[C@@H](C)[C@H](CN(C)Cc2ccc(Cl)c(Cl)c2)OCCCC[C@@H](C)O3)cc1	active
COCC(=O)Nc1ccc2c(c1)C(=O)N(C)C[C@@H](OC)[C@H](C)CN(C(=O)CN1CCOCC1)[C@H](C)CO2	inactive
C[C@H]1CN([C@@H](C)CO)C(=O)Cc2cc(NC(=O)Nc3ccc(C(F)(F)F)cc3)ccc2O[C@@H]1CN(C)C(=O)Nc1cccc2ccccc12	inactive
C[C@H](CO)N1C[C@H](C)[C@@H](CN(C)Cc2ccc(C(F)(F)F)cc2)Oc2ccc(NC(=O)Nc3ccc(F)cc3)cc2CC1=O	active
COc1ccc(NC(=O)Nc2ccc3c(c2)CC(=O)N([C@@H](C)CO)C[C@H](C)[C@H](CN(C)C(=O)Nc2cccc4ccccc24)O3)cc1	inactive
C[C@H](CO)N1C[C@H](C)[C@@H](CN(C)C(=O)Nc2cccc3ccccc23)Oc2ccc(NC(=O)Nc3ccccc3)cc2C1=O	inactive
C[C@H]1CN([C@@H](C)CO)C(=O)Cc2cc(NC(=O)CCCCCC(=O)Nc3ccccc3N)ccc2O[C@H]1CN(C)Cc1ccc(-c2ccccc2)cc1	inactive
CC(C)NC(=O)Nc1ccc2c(c1)C(=O)N([C@@H](C)CO)C[C@@H](C)[C@@H](CN(C)S(C)(=O)=O)OCCCC[C@@H](C)O2	inactive
C[C@@H](C(=O)N(C)C[C@H]1OCc2ccccc2-c2c(n(C)c3ccccc23)C(=O)N([C@@H](C)CO)C[C@@H]1C)c1ccccc1	inactive
C[C@H](CO)N1C[C@H](C)[C@H](CN(C)S(=O)(=O)c2cccs2)Oc2c(NS(=O)(=O)c3ccccc3)cccc2C1=O	inactive
C[C@H](CO)N1C[C@H](C)[C@H](CN(C)CC2CC2)Oc2ccc(NS(=O)(=O)c3cccs3)cc2C1=O	inactive
CC(C)(C)S(=O)N1Cc2cc(C(=O)N3CCN(Cc4ccccc4)CC3)nc(-c3cccc(-c4cc5ccccc5o4)c3)c2[C@H]1CCO (some centres undefined)	active
CN(C)N(C)C(=O)[C@@]1(Cc2ccccc2)CCCN(C(=O)[C@@H](Cc2c[nH]c3ccccc23)NC(=O)C(C)(C)N)C1	inactive
C[C@@H]1CN([C@H](C)CO)C(=O)c2cc(NC(=O)Nc3ccc4c(c3)OCO4)ccc2O[C@@H]1CN(C)C(=O)Nc1cccc2ccccc12	active

SMILES	cytotoxicity call
CCCNC(=O)N1C[C@@H](O)COC[C@@H]2O[C@@H](CC(=O)N3CCOCC3)CC[C@H]21	inactive
COc1ccc(CN(C)C[C@H]2OCCCC[C@H](C)Oc3ccc(NC(=O)NC(C)C)cc3C(=O)N([C@H](C)CO)C[C@H]2C)cc1	inactive
C[C@H]1CCCCO[C@@H](CN(C)Cc2ccc(C(F)(F)F)cc2)[C@@H](C)CN([C@@H](C)CO)C(=O)c2cc(NC(=O)Nc3ccccc3)ccc2O1	active
C[C@@H]1CN([C@@H](C)CO)C(=O)c2cccc(NC(=O)NC3CCCCC3)c2O[C@H]1CN(C)Cc1ccc(C(F)(F)F)cc1	inactive
C[C@@H]1CCCCO[C@@H](CN(C)C(=O)C2CCCCC2)[C@@H](C)CN([C@@H](C)CO)C(=O)c2cc(NC(=O)Nc3ccc4c(c3)OCO4)ccc2O1	inactive
Cc1noc(C)c1NC(=O)Nc1cccc2c1O[C@H](CN(C)Cc1ccc(Oc3ccccc3)cc1)[C@@H](C)CN([C@@H](C)CO)C2=O	inactive
COc1cccc(C#Cc2ccc([C@@H]3[C@H](CO)N4C(=O)CN(S(=O)(=O)c5ccccc5C)C[C@@H]34)cc2)c1	inactive
C[C@H]1CCCCO[C@H](CN(C)Cc2ccc(Cl)c(Cl)c2)[C@@H](C)CN([C@@H](C)CO)C(=O)c2cc(NC(=O)Cc3ccccc3)ccc2O1	inactive
CC(C)NC(=O)Nc1ccc2c(c1)C(=O)N([C@@H](C)CO)C[C@@H](C)[C@@H](CN(C)S(=O)(=O)c1cccs1)O2	inactive
C[C@@H]1CN([C@@H](C)CO)C(=O)Cc2cc(NC(=O)Nc3ccc(C(F)(F)F)cc3)ccc2O[C@@H]1CN(C)Cc1ccc2c(c1)OCO2	active
CNC[C@H]1Oc2c(NS(=O)(=O)c3cn(C)cn3)cccc2C(=O)N([C@H](C)CO)C[C@H]1C	inactive
O=C(C[C@@H]1CC[C@H]2[C@@H](COC[C@H](O)CN2S(=O)(=O)c2ccc(Cl)cc2)O1)NCCN1CCCC1	inactive
C[C@@H]1CCCCO[C@H](CN(C)C(=O)Nc2cccc3ccccc23)[C@H](C)CN([C@H](C)CO)C(=O)c2cc(NS(=O)(=O)c3ccc(Cl)cc3)ccc2O1	inactive
Cc1ccc(S(=O)(=O)N(C)C[C@@H]2Oc3cc(Br)ccc3S(=O)(=O)N([C@@H](C)CO)C[C@@H]2C)cc1	inactive
CCCN1C(C)=C(C(=O)OC)[C@@H](c2cccc([N+](=O)[O-])c2)C(C(=O)ON2CCC(c3ccccc3)(c3ccccc3)CC2)=C1C	active
COc1ccccc1S(=O)(=O)N[C@H]1CC[C@@H](CCNC(=O)C2CC2)O[C@@H]1CO	inactive
C[C@@H]1CCCCO[C@H](CN(C)S(=O)(=O)c2cn(C)cn2)[C@@H](C)CN([C@@H](C)CO)C(=O)c2cc(NC(=O)Nc3cccc4ccccc34)ccc2O1	inactive
Cc1noc(C)c1NC(=O)N(C)C[C@@H]1Oc2ccc(NS(=O)(=O)c3cccs3)cc2CC(=O)N([C@@H](C)CO)C[C@H]1C	inactive
C=CC[C@@H](CC(=O)N(CCO)Cc1ccccc1)C(=O)N[C@H](COC(=O)[C@@H](CC=C)Cc1ccc(F)cc1)c1ccccc1	inactive
CCS(=O)(=O)Nc1ccc2c(c1)C(=O)N(C)[C@H]1CC[C@@H](CC(=O)NCCCN3CCOCC3)O[C@H]1CO2	inactive
